Measured values from ChEMBL document CHEMBL3433997, “St. Jude Leishmania screening dataset” (2016).

What was measured:
Format in all cases: functional
[1] = target: Solute carrier family 2, facilitated glucose transporter member 1 (Homo sapiens) (UniProt P11166); experiment: ST_JUDE_LEISH: Cytotoxicity at 2uM final concentration against transgenic Leishmania Mexicana promastigotes LmGLUT1 that are glucose transport deficient and complemented with the human glucose transporter GLUT1. Activity is measured by DNA content using SYBR green in vitro
[2] = target: Hexose transporter 1 (Plasmodium falciparum) (UniProt O97467); experiment: ST_JUDE_LEISH: Cytotoxicity at 2uM final concentration against transgenic Leishmania Mexicana promastigotes LmPfHT that are glucose transport deficient and complemented with the Plasmodium falciparum hexose transporter. Activity is measured by DNA content using SYBR green in vitro
[3] = target: Glucose transporter (Leishmania mexicana) (UniProt O61059); experiment: ST_JUDE_LEISH: Cytotoxicity at 2uM final concentration against transgenic Leishmania Mexicana promastigotes LmGT2 that are glucose transport deficient and complemented with the L. Mexicana glucose transporter 2. Activity is measured by DNA content using SYBR green in vitro

Chain of Solute carrier family 2, facilitated glucose transporter member 1 (Homo sapiens) (P11166 whole entry): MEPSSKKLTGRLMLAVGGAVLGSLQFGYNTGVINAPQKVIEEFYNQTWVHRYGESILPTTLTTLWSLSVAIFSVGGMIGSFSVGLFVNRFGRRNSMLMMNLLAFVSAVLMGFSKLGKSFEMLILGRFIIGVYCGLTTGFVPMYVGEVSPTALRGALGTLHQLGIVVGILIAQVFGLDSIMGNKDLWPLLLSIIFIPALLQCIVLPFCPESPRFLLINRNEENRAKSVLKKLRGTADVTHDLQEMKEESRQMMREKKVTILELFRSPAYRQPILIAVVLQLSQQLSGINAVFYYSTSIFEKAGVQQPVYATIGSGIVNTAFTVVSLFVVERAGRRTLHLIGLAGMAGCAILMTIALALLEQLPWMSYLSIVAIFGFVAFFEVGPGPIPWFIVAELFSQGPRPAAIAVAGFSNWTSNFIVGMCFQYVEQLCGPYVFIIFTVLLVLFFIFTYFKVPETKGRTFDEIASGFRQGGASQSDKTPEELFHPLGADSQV

| Structure (SMILES) | inhibition [1] | inhibition [2] | inhibition [3] |
| --- | --- | --- | --- |
| CCCCCCn1ccc2c3c(N)nc(N)nc3ccc21 | 104% | 101% | 102% |
| CCCN(CCC)C(=O)c1cc(C(=O)N[C@@H](Cc2ccccc2)[C@H](O)CNCc2cccc(C(F)(F)F)c2)cc(N2CCCCS2(=O)=O)c1 | -1.33% | -0.49% | -0.16% |
| CCc1cccc(-c2cc(N)n(C)c3nc(N)nc(=O)c2-3)c1 | -0.01% | 0.41% | -1.13% |
| COc1cc(F)c2ncc(Cl)c(C(O)CN3CCC(NC(=O)c4ccc5c(c4)NC(=O)CS5)CC3)c2c1 (stereo not drawn) | 8.37% | 7.69% | 4.11% |
| O=C1C(c2ccccc2)=C(Nc2ccc(Cl)cc2)c2ccccc21 | 1.6% | 1.45% | 2.61% |
| COc1cc(OC)c(NC(=O)COc2ccc(C)cc2)cc1Cl | 1.6% | 1.59% | 3.07% |
| CCN1CCN(c2cc(C)c3cc(NC(=O)c4cccc(C(F)(F)F)c4)ccc3n2)CC1 | 3.14% | 3.29% | 1.11% |
| CC(=O)c1ccc(NC(=O)Nc2ccc(N(C)c3ccnc(NC4CC4)n3)cc2)cc1 | -0.95% | -3.95% | 0.62% |
| CCOc1cc(C)ccc1N1CCN(CCN2CCC(NC(=O)c3ccc(-c4ccc(C#N)cc4)cc3)CC2)CC1 | 1.65% | 1.91% | 2.27% |
| COc1cc(Nc2nc(N)c3cc(OC)c(OC)cc3n2)cc(OC)c1 | 6.58% | 5.6% | 3.12% |
| Cc1cc(NCCC(=O)Nc2ccccc2)nc(NCCOc2ccccc2)n1 | -0.01% | -0.67% | -1.58% |
| COc1cccc(CNC[C@@H](O)[C@H](Cc2ccccc2)NC(=O)c2cc(NC(C)C)cc(N3CCCCS3(=O)=O)c2)c1 | -0.22% | 1.05% | 0.68% |
| COc1cccc(-c2cnc(N)c(-c3nc4cc(Cl)c(F)cc4[nH]3)c2)c1 | 15.6% | 14.7% | 8.86% |
| CCN1CCN(C(=O)NC(C(=O)N2CCCC(COc3ccc(Cc4ccccc4)cc3)C2)c2cccs2)C(=O)C1=O (stereo not drawn) | 3.59% | 3.3% | 4.28% |
| Cc1cc(NC(=O)Nc2cccc(N(C)C)c2)c2ccccc2n1 | 2.29% | 2.59% | 1.12% |
| CCN(CC)CCN(Cc1ccc(-c2ccc(C(F)(F)F)cc2)cc1)C(=O)Cn1c(CCc2cccc(F)c2F)nc(=O)c2ccc(F)cc21 | 2.25% | 1.35% | 2.49% |
